Among the data in patent US20210230599, “STEM-LOOP COMPOSITIONS AND METHODS FOR INHIBITING INTERLEUKIN-8” (VITRISA THERAPEUTICS, INC., published 2021) are binding signal values, retold here.

Some results are limits rather than exact numbers.

This experiment has as its target Interleukin-8 (IL8, CXCL8), C-terminal His-tagged (Homo sapiens, UniProt P10145 SEQ:1-72). Put plainly: competition; competition TR-FRET; L1 A to U, described as complete loss. The note with it: tags: C-terminal 6xHis (Sino Biological); ssRNA; 2'-F G, 2'-OMe A/C/U, 5' C6NH2, 3' idT. The protocol: To better understand the sequence requirements and to confirm the stem structures of members of the Aptamer 3 family as determined from sequence covariation analysis from both the primary and secondary (degenerate) selections, a series of variants which included mutations and deletions to the predicted stems were synthesized and screened (Table 24). Activity of each of these variants were tested using a time resolved competition TR-FRET assay in which the labeled parent Aptamer 3 was competed with increasing concentrations of unlabeled variants for binding to IL8 (FIG. 14). Briefly, 2-fold dilutions of thermally equilibrated aptamers were made in TR-FRET Buffer (50 mM MOPS, pH 7.4, 125 mM NaCl, 5 mM KCl, 50 μM CHAPS, 0.1 mg/mL BSA, 1 mM CaCl₂, and 1 mM MgCl₂). 5 μL of aptamer or control solution was added to 5 μl mix of 10 nM C-terminal His-tagged-IL8, 60 nM ALEXA FLUOR® 647-labeled Aptamer, and 5 nM anti-His-Eu (Perkin Elmer) in a black wall low volume 384 well plate (Greiner). […] The plate was read on a Biotek CYTATION™ 5 plate reader. […]
To confirm the importance of this residue, molecules were made and tested in which either loop L1 was deleted entirely (Aptamer 40) or was mutated to 5′-U-3′(Aptamer 41). In both cases, there was a complete loss of activity (>10-fold) as determined by competition TR-FRET assay (Table 25 and FIG. 15).
(In general: Time-resolved FRET reads energy transfer from a long-lived donor to a nearby acceptor.)
In turn, GAUGUCGGUAGAUUACGGGUAGAGUGACCGCAUC had a binding signal greater than 10 fold worse than Aptamer 3.
